# From the supplement of paper PMC10981050
# Where “and” joins values, the source holds several entries; their conditions need not be identical. Equal values may be shown once. Where a name gives a salt, the structure may show the parent alone.
# Columns and labels:
# Experiment in all cases: cell viability relative to vehicle control; higher = less cytotoxic
# Details in all cases: 10 µM
# K562 = system: K562
# Outline: (§1)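 Each screen used CRISPR-edited mutant and wild-type clones from four leukaemia lines. Compounds were acoustically dispensed at a single 10 µM dose, and CellTiter-Glo luminescence was read after 48 h with the supernatant first removed. Viability was analysed in Genedata Screener and given as percent of the on-plate vehicle control.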
# MARIMO = system: MARIMO
# Outline: as §1
# MOLM14 = system: MOLM14
# Outline: as §1
# OCI-AML2 = system: OCI-AML2
# Outline: as §1
Compound,cell viability (K562; SRSF2 genotype: SRSF2 P95H/wt),cell viability (K562; SRSF2 genotype: SRSF2 wt/wt),cell viability (MARIMO; SRSF2 genotype: SRSF2 P95H/wt),cell viability (MARIMO; SRSF2 genotype: SRSF2 wt/wt),cell viability (MOLM14; SRSF2 genotype: SRSF2 P95H/wt),cell viability (MOLM14; SRSF2 genotype: SRSF2 wt/wt),cell viability (OCI-AML2; SRSF2 genotype: P95H/wt),cell viability (OCI-AML2; SRSF2 genotype: wt/wt)
CCCCNc1ncc2c(-c3ccc(CN4CCN(C)CC4)cc3)cn([C@H]3CC[C@H](O)CC3)c2n1,5.45% and 6.26%,6.13%,8.07%,5.67%,0.26%,0.23%,1.56%,5.54%
O=C(NCCN1CCOCC1)c1ccc(Cl)cc1,97.6% and 103%,106%,101%,98.8%,97.6%,105%,105%,93.8%
N#Cc1ccc(-c2c(-c3ncn[nH]3)sc(N3CCOCC3)c2C#N)c(F)c1,60.4% and 73.5%,68.2%,47.4%,39%,27.8%,28.3%,9.07%,24%
Cc1ccc(NCCN(C)CCNc2ccnc3cc(Cl)ccc23)c2c(=O)c3ccccc3sc12,75.8% and 92.5%,76.6%,78%,88.2%,81%,79.7%,85.9%,84%
C#C[C@]1(OC(C)=O)CC[C@H]2[C@@H]3CCC4=C[C@@H](OC(C)=O)CC[C@@H]4[C@H]3CC[C@@]21C [Ethynodiol diacetate],78.7% and 88.6%,80.7%,51.5%,46.5%,63.6%,78.8%,30.3%,36.3%
O[C@H]1[C@H]2c3cc4c(cc3CN3CCC(=C[C@@H]1O)[C@H]23)OCO4 [Lycorine],18.3% and 25.2%,27.9%,23%,20.6%,18.2%,7.75%,0.46%,1.41%
CC(Oc1cc(-c2cnn(C3CCNCC3)c2)cnc1N)c1c(Cl)ccc(F)c1Cl [(S)-crizotinib],85.7% and 81%,74.8%,84.4%,92%,78.2%,86.2%,88.8%,75.3%
C1=N/C2=N/c3ccc(OCCN4CCCC4)c(c3)COC/C=C/COCc3cccc(c3)C(=C1)N2 [Pacritinib (SB1518)],3.78% and 2.31%,4.47%,0.41%,0.42%,0.21%,0.25%,0.2%,0.32%
CCCN(CCC)S(=O)(=O)c1ccc(C(=O)O)cc1 [Probenecid (Benemid)],99.3% and 88.4%,91%,92.1%,101%,96.4%,97%,96.2%,88.9%
CC(C)C(C)C(O)C(O)C(C)C1CCC2C3COC(=O)C4CC(O)C(O)CC4(C)C3CCC12C (stereo not given) [Brassinolide],98.5% and 94.6%,99.3%,107%,115%,95.8%,103%,120%,103%
COc1ccc(-c2oc3c(CC=C(C)C)c(O[C@@H]4O[C@H](CO)[C@@H](O)[C@H](O)[C@H]4O)cc(O)c3c(=O)c2O[C@@H]2O[C@@H](C)[C@H](O)[C@@H](O)[C@H]2O)cc1 [Icariin],94.5% and 104%,98.7%,98.7%,110%,108%,104%,105%,112%
CCc1c(Cl)c(O)c(Cl)c(O)c1C(=O)O[C@H]1[C@H](O)[C@H](OC)[C@H](OC/C2=C\C=C\C[C@H](O)/C(C)=C/[C@H](CC)[C@@H](O[C@@H]3OC(C)(C)[C@@H](OC(=O)C(C)C)[C@H](O)[C@@H]3O)/C(C)=C/C(C)=C/C[C@@H]([C@@H](C)O)OC2=O)O[C@@H]1C [Fidaxomicin],81.3% and 80.5%,78.3%,86.2%,91.3%,74.9%,84.6%,110%,100%
O=C(Cc1ccc(-c2ccc(OCCN3CCOCC3)cc2)cn1)NCc1ccccc1,10.7% and 34.3%,33%,6.74%,9.4%,1.55%,2.72%,4.61%,8.35%
CC(C)c1cc2c(cc1S(=O)(=O)O)[C@@]1(C)CCC[C@@](C)(C(=O)O)[C@@H]1CC2 [Ecabet sodium],95.2% and 96.4%,105%,96.6%,101%,97%,99.7%,105%,91.8%
CCCCCCC=CCCCCCCCc1cccc(O)c1C(=O)O [Ginkgolic Acid],103% and 101%,104%,108%,110%,109%,107%,100%,106%
C[C@@H]1CC(=O)Nc2cccc(-c3ccc4c(c3)c(-c3cnn(C)c3)nn4C)c2N1,80.2% and 77.7%,81.6%,55.1%,49.1%,32.5%,35.8%,32.6%,47.2%
CC(c1cc2ccccc2s1)N(O)C(N)=O (stereo not given) [Zileuton],101% and 96.3%,99.1%,94.3%,99.2%,98.7%,98.1%,92.8%,97.4%
CC(=O)OC(C)(C)CCC(=O)[C@](C)(O)[C@H]1[C@H](O)C[C@@]2(C)[C@@H]3CC=C4[C@@H](C[C@H](O)[C@@H](O)C4(C)C)[C@]3(C)C(=O)C[C@]12C [Curcurbitacin IIA],67.7% and 75.2%,77.4%,80.9%,87.6%,34.7%,22.4%,21.4%,28.8%
C=CC(=O)Nc1ccc2ncnc(Nc3cccc(Br)c3)c2c1,66% and 72.7%,71.1%,70%,86.8%,61.6%,81.3%,50%,50.9%
CC(C)N(CC[C@H](c1ccccc1)c1cc(CO)ccc1O)C(C)C,89.7% and 94%,98.4%,88.3%,90.7%,93.3%,97.9%,93.5%,90.9%

Compound,cell viability (K562; SRSF2 genotype: SRSF2 P95H/wt),cell viability (K562; SRSF2 genotype: SRSF2 wt/wt),cell viability (MARIMO; SRSF2 genotype: SRSF2 P95H/wt),cell viability (MARIMO; SRSF2 genotype: SRSF2 wt/wt),cell viability (MOLM14; SRSF2 genotype: SRSF2 P95H/wt),cell viability (MOLM14; SRSF2 genotype: SRSF2 wt/wt),cell viability (OCI-AML2; SRSF2 genotype: P95H/wt),cell viability (OCI-AML2; SRSF2 genotype: wt/wt)
c1ccc2c(CCNc3ccc(Nc4ccncc4)cc3)c[nH]c2c1,28.3% and 44.5%,46%,21.3%,44.4%,0.51%,0.5%,0.66%,2%
COc1nc(OCc2cccc(-c3ccccc3)c2C)ccc1CNCCNC(C)=O [BMS202 (PD-1/PD-L1 inhibitor 2)],10.8% and 26.5%,32.6%,60.9%,59%,41.6%,31.9%,53.5%,51.3%
Cc1nn(C)c2nc(NNC(=O)Nc3cc(Cl)nc(Cl)c3)cc(C(C)C)c12,70.7% and 79.6%,70%,82.1%,61.8%,83%,83.8%,50.5%,55.4%
C=C1[C@H](O)C[C@H]2[C@@H](/C=C(\C)C(=O)[C@@]3(O)C[C@H](C)[C@H](O)[C@@H]3[C@H]1O)C2(C)C,98.1% and 92%,99%,93.7%,100%,99.8%,98.1%,93.9%,101%
COc1ccc(S(=O)(=O)Nc2nc(-c3cccc([N+](=O)[O-])c3)cs2)cc1OC,104% and 99%,92.7%,97.4%,112%,93.3%,100%,95.4%,108%
CCOC(=O)c1cnc2ccc(-c3cncc(NS(=O)(=O)c4ccccc4)c3)cn12,22.4% and 35.9%,34.2%,17.1%,20%,3.14%,4.38%,2.77%,9.47%
O=C(NCCS(=O)(=O)c1ccc(C(F)(F)F)cn1)c1ccc(Cl)cc1,103% and 96.6%,102%,91.2%,102%,102%,99.2%,91.7%,102%
COC(=O)N[C@H](C(=O)N[C@@H](Cc1ccccc1)[C@@H](O)CN(Cc1ccc(-c2ccccn2)cc1)NC(=O)[C@@H](NC(=O)OC)C(C)(C)C)C(C)(C)C [Atazanavir sulfate],97.1% and 109%,102%,93.5%,118%,103%,104%,94.5%,97.3%
COC(=O)N(C)c1c(N)nc(-c2nn(Cc3ccccc3F)c3ncccc23)nc1N [Riociguat (BAY 63-2521)],89.6% and 89.1%,82.6%,85%,99%,90.2%,94%,96.3%,108%
C[C@H]1[C@H](C)CC[C@]2(C(=O)O)CC[C@]3(C)C(=CC[C@@H]4[C@@]5(C)CCC(=O)C(C)(C)[C@@H]5CC[C@]43C)[C@H]12 [Ursonic acid],37.2% and 50.8%,55.8%,27.6%,19%,28.4%,19.4%,24.6%,16.9%
COc1c(O)cc2c(c1O)[C@@H]1O[C@H](CO)[C@@H](O)[C@H](O)[C@H]1OC2=O [Bergenin (Cuscutin)],100% and 84%,86.1%,89.2%,99%,85.6%,91.9%,91%,94.1%
CN(C)CC(=O)Nc1ccc2[nH]c(=O)c3ccccc3c2c1,97.7% and 93.8%,94.9%,100%,94.6%,89.1%,96%,91.6%,98.4%
CC(=O)O[C@@H]1C[C@H](O)[C@@]23CO[C@@H](O)[C@]1(C)[C@@H]2C[C@@H](O)[C@]1(C)[C@@H]3C(=O)[C@H](OC(C)=O)[C@@]2(C)[C@H](c3ccoc3)C[C@H]3O[C@]321 [Toosendanin],45.5% and 43%,42.4%,38.2%,34.2%,37.1%,11.1%,23.8%,23.9%
Cn1cnc2c(F)c(Nc3ccc(Br)cc3F)c(C(=O)NOCCO)cc21,84.2% and 92.4%,79.5%,41%,38.6%,45.8%,28.9%,39.5%,42.5%
O=c1c(-n2ccnn2)c[nH]n1-c1cc(N2CCOCC2)ncn1 [Molidustat(BAY 85-3934)],96.1% and 100%,90.2%,81.8%,98.1%,87.9%,93.6%,85.2%,87.9%
O=c1[nH]cnc2nc[nH]c12 [Hypoxanthine],98.8% and 108%,96.8%,101%,116%,103%,115%,103%,105%
CCOc1ccc(Cc2cc([C@]34OC[C@](CO)(O3)[C@@H](O)[C@H](O)[C@H]4O)ccc2Cl)cc1 [Ertugliflozin],104% and 95.2%,104%,104%,101%,103%,102%,104%,113%
CC1CNc2c(cccc2S(=O)(=O)N[C@@H](CCCNC(=N)N)C(=O)N2CC[C@@H](C)C[C@@H]2C(=O)O)C1 (stereo not given in full) [Argatroban Monohydrate],103% and 94.3%,96.2%,96.9%,103%,97.8%,106%,93.6%,94%
Nc1nc(=S)c2ncn([C@H]3C[C@H](O)[C@@H](CO)O3)c2[nH]1,29.9% and 33.4%,29.9%,56.1%,44.8%,44.1%,31.7%,22.8%,27.8%
CC(C)n1c(=O)n(C)c2cnc3cc(F)c(-c4ccc(OCCCN5CCCCC5)nc4)cc3c21,71.3% and 72.9%,75.9%,60%,61%,30.9%,32%,32.7%,37%
